PubChem BioAssay (NCATS)
Records with an inconclusive call do not appear. Activity calls are given as the source filed them. The call rests on the fitted dose curve; in most records, active means well fitted curve in the direction sought with a large enough effect; inconclusive means small, poorly fitted or top-dose-only effect, or another doubt; inactive means no such curve, though single readings can be large; an effect the other way counts as inactive or inconclusive.

Legend:
[1] = qHTS to identify inhibitors of the type 1 interferon - major histocompatibility complex class I in skeletal muscle: primary screen against the NCATS Pharmaceutical Collection (AID 1347407);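 further: luminescence of HiBiT knocked into endogenous HLA-B as interferon-induced MHC class I level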; further: potency means the concentration at half of the fitted maximal effect; on activity change, negative = inhibition: on the % scale 0 is the no-effect control and ±100 the full control effect
In short: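 Cells were seeded with 4 ng/ml IFN-beta, incubated 1 h, then dosed with compounds over eight 1:5 steps up to 46 uM final. After 24 h at 37 C, HiBiT lytic reagent was added and luminescence read after 10 min lysis in the dark.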

[2] = target: Protein phosphatase 1D (Homo sapiens) (UniProt O15297); assay: RapidFire Mass Spectrometry qHTS Assay for Modulators of WT P53-Induced Phosphatase 1 (WIP1) (AID 1347424);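 further: amount of dephosphorylated VEPPL-S-QETFS peptide product formed by WIP1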; further: potency means the concentration at half of the fitted maximal effect;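 on activity change, negative = inhibition: series mostly up to about 63 µM; plate controls were DMSO wells for no effect and GSK830371 inhibitor control at 10 µM for full effect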
Chain of Protein phosphatase 1D (Homo sapiens) (O15297 whole entry, looked up): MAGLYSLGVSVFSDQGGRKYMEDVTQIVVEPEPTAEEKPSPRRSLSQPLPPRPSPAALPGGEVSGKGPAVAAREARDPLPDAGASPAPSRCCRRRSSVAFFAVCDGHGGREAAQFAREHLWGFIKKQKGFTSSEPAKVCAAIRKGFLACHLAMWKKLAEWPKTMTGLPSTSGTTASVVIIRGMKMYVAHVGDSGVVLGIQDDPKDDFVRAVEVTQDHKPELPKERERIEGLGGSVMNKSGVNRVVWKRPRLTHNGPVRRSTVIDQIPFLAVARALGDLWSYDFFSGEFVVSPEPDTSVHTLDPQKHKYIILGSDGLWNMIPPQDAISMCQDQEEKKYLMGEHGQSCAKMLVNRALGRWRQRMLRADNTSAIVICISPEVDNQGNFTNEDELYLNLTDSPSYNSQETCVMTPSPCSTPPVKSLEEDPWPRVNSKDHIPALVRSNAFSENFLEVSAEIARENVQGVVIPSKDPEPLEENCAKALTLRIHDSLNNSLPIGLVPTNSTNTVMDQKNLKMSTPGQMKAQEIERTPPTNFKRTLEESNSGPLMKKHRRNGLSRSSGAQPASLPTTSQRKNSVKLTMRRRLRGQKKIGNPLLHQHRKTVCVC
In short: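 10 nM WIP1 preincubated with compounds 1 hr at room temperature in pH 7.5 Tris buffer with 30 mM MgCl2, 1 mM TCEP; 2 uM VEPPL-pS-QETFS phosphopeptide for 5 min, formic acid quench; dephosphorylated product quantified by RapidFire MS against labelled standard.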

[3] = target: Protein phosphatase 1D (Homo sapiens) (UniProt O15297); assay: Rhodamine-PBP qHTS Assay for Modulators of WT P53-Induced Phosphatase 1 (WIP1) (AID 1347425); further: % of control where 0% means no effect
In short: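 WIP1 (5 nM final) was preincubated with compound for 1 hour at room temperature. It then dephosphorylated 10 uM VEPPL-pS-QETFS peptide in Tris-HCl pH 7.5 with 30 mM MgCl2. Released Pi was detected by 10 uM Rh-PBP fluorescence (ex 525/em 598 nm) read at 1-min intervals for 11 min, as delta f1 - f0.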

[4] = Primary qHTS for inhibitors of La Crosse Virus (LACV) - induced cell death in SH-SY5Y cells (AID 1508616);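 further: top concentration of the series differs between compounds; 0% = infected DMSO wells and 100% = uninfected DMSO wells; higher means more rescue of cells from virus-induced death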
In short: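 Readout was luminescence from ATPLite 1step added after a 6-day LACV infection (0.01 MOI) of SH-SY5Y cells that had received pin-transferred compound 24 hr after seeding.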

[5] = target: Calcium and integrin-binding protein 1 (Homo sapiens) (UniProt Q99828); assay: Primary qHTS for Identification of Calcium Integrin Binding Protein 1 (CIB1) Competitor (AID 1508620);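 further: GST tagged CIB1 binding a fluorescein labelled alphaIIb integrin peptide tracer; top concentration of the series differs between compounds; on the % scale 0 is the no-effect control and ±100 the full control effect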
Chain of Calcium and integrin-binding protein 1 (Homo sapiens) (Q99828 whole entry, looked up): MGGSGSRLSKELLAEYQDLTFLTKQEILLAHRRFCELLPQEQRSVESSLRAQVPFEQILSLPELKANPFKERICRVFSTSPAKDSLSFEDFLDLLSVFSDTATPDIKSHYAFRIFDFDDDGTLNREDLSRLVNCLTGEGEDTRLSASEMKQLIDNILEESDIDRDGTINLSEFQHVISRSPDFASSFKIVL
In short: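 Fluorescence polarization competition: GST-tagged CIB1 (1 uM final) preincubated with compound 15 min at room temperature, then FITC-labelled alphaIIb peptide (100 nM final) added. After 15 min at room temperature, polarization read at Ex 480/Em 540.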

[6] = Counterscreen qHTS for small molecule stabilizers of the endoplasmic reticulum resident proteome: GLuc-NoTag assay (AID 1508627);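 further: SH-SY5Y cells given compound then 100 nM thapsigargin to empty ER calcium; series mostly up to about 76 µM; 0% = thapsigargin alone and -100% = DMSO vehicle control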
In short: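 SH-SY5Y cells stably expressing constitutively secreted GLuc without SERCaMP tag, exposed to compound for 19 hr, then to 100 nM thapsigargin for 4 hr at 37C. Medium luciferase was read by coelenterazine luminescence without lysis.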

[7] = Confirmatory qHTS for small molecule stabilizers of the endoplasmic reticulum resident proteome: Secreted ER Calcium Modulated Protein (SERCaMP) assay (AID 1508628);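 further: SH-SY5Y cells given compound 16 h then thapsigargin 100 nM for 4 h; series mostly up to about 76 µM; on the % scale 0 is the no-effect control and ±100 the full control effect; nearly all actives have a fitted effect of over 40% in size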
In short: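 We seeded SH-SY5Y-GLuc-SERCaMP cells, added compounds (three concentrations in the primary run, eleven up to 76.6 uM in confirmation), incubated 16 h, depleted ER calcium with thapsigargin, and read luciferase 4 h later.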

[8] = target: Calcium and integrin-binding protein 1 (Homo sapiens) (UniProt Q99828); assay: Confirmatory qHTS for Identification of Calcium Integrin Binding Protein 1 (CIB1) Competitor (AID 1508617); further: potency means the concentration at half of the fitted maximal effect; nearly all actives have a fitted effect of over 65% in size
In short: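 FP competition: CIB1-GST (1 uM final) in 5 mM HEPES pH 7.4, 125 mM NaCl, 5 mM CaCl2, 0.01% Tween20 preincubated 15 min RT with compounds (up to 114 uM), then FITC-alphaIIb peptide (100 nM), 15 min RT; Ex 480/Em 540.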

COc1cc(C(=O)NCc2ccc(OCCN(C)C)cc2)cc(OC)c1OC
inactive: Potency [1] | Potency [2] | outcome [3] | outcome [4] | Potency [5]

CCO[C@@H]1O[C@H](C(COCc2ccccc2)OCc2ccccc2)[C@H](OCc2ccccc2)[C@H]1O (some centres not stated)
inactive: Potency [1] | Potency [2] | outcome [3] | outcome [4] | Potency [5]

N=C(N)N1CCc2ccccc2C1
inactive: activity change, negative = inhibition [1] -4.74% [at 3.83 µM] | activity change, negative = inhibition [2] -1.79% [at 6.17 µM] | activity change, negative = inhibition [3] -1.93% [at 4.81 µM] | activity change [4] -3.22% [at 0.431 µM] | activity change, negative = inhibition [5] -1.23% [at 12.4 µM]

COc1ccc(-c2cc(C(F)F)nn2-c2ccc(S(N)(=O)=O)cc2)cc1F
inactive: Potency [1] | Potency [2] | outcome [3] | outcome [4] | Potency [5]

CC(C)(Cc1c[nH]c2ccccc12)NCC(O)COc1ccccc1C#N (configuration not stated)
inactive: Potency [1] | Potency [2] | outcome [3] | outcome [4] | Potency [6]

N[C@H](C(=O)O)[C@@H](O)c1ccc(O)c(O)c1
inactive: Potency [1] | Potency [2] | outcome [3] | outcome [4] | Potency [5]

Cc1cccc(C)c1NC(=O)CN1CCCC1
inactive: Potency [1] | Potency [2] | outcome [3] | outcome [4] | Potency [5]

CCC(C(=O)OCCOCCN(CC)CC)c1ccccc1 (configuration not stated)
inactive: Potency [1] | Potency [2] | outcome [3] | outcome [4] | Potency [5]

COc1ccc(/C=N/NC(=O)c2ccncc2)cc1OC
inactive: Potency [1] | Potency [2] | outcome [3] | outcome [4] | Potency [5]

CCCCCCCCCCCCCCC[C@H](O)[C@@H](N)CO
inactive: Potency [1] | Potency [2] | outcome [3] | outcome [4] | Potency [6] | Potency [7]

Cc1ccccc1OCC(O)CO (configuration not stated)
inactive: Potency [1] | Potency [2] | outcome [3] | outcome [4] | Potency [5]

C[C@]12CCC(=O)C=C1C=C[C@@H]1[C@@H]2CC[C@@]2(C)[C@H]1CC[C@@]21CCC(=O)O1
inactive: Potency [1] | Potency [2] | outcome [3] | outcome [4] | Potency [5]

CC(=O)Nc1ccc(S(=O)(=O)Nc2ccc([N+](=O)[O-])cc2)cc1
inactive: Potency [1] | Potency [2] | outcome [3] | outcome [4] | Potency [5]

CCCCCCCCCCCCOCCOCCOCCOCCOCCOCCOCCOCCOCCO
inactive: Potency [1] | Potency [2] | outcome [3] | outcome [4] | Potency [5]

NC(=O)C1(N2CCCCC2)CCN(CCCC(=O)c2ccc(F)cc2)CC1
inactive: Potency [1] | Potency [2] | outcome [3] | outcome [4] | Potency [5]

O=C(NC1CCN(CCc2c[nH]c3ccccc23)CC1)c1ccccc1
inactive: Potency [1] | Potency [2] | outcome [3] | outcome [4] | Potency [5]

CC(C)[N+](C)(C)CC(O)COc1cccc2ccccc12 (configuration not stated)
inactive: Potency [1] | Potency [2] | outcome [3] | outcome [4] | Potency [5]

C[C@@H](O)[C@H]1C(=O)N2C(C(=O)O)=C(S[C@@H]3CN[C@H](CNS(N)(=O)=O)C3)[C@H](C)[C@H]12
inactive: Potency [1] | Potency [2] | outcome [3] | outcome [4] | Potency [5]

CCOC(=O)Nc1ccc2c(c1)N(C(=O)CCN1CCOCC1)c1ccccc1S2
inactive: Potency [1] | Potency [2] | outcome [3] | outcome [4] | Potency [5]

CCCCCCCCNC(C)C(O)c1ccc(SC(C)C)cc1 (configuration not stated)
inactive: Potency [1] | Potency [2] | outcome [3] | outcome [4] | Potency [5]

COc1ccc(S(=O)(=O)N2c3ccc(Cl)cc3[C@@](O)(c3ccccc3Cl)[C@H]2C(=O)N2CCC[C@@H]2C(N)=O)cc1OC
inactive: Potency [1] | Potency [2] | outcome [3] | outcome [4] | Potency [5]

O=C(c1ccc(F)cc1)C1CCN(CCn2c(=S)[nH]c3ccccc3c2=O)CC1
inactive: Potency [1] | Potency [2] | outcome [3] | Potency [5]

CC(CNC1CCCCC1)OC(=O)c1ccccc1 (configuration not stated)
inactive: Potency [1] | Potency [2] | outcome [3] | outcome [4] | Potency [5]

OC[C@H]1O[C@@H](Oc2ccc(O)cc2)[C@H](O)[C@@H](O)[C@@H]1O
inactive: Potency [1] | Potency [2] | outcome [3] | outcome [4] | Potency [5]

CCOc1cc(OCC)c(C(=O)CCC(=O)O)cc1OCC
inactive: Potency [1] | Potency [2] | outcome [3] | outcome [4] | Potency [5] | Potency [6] | Potency [7]

NC1CCN(c2nc3c(cc2F)c(=O)c(C(=O)O)cn3-c2ccc(F)cc2F)C1 (configuration not stated)
inactive: Potency [1] | Potency [2] | outcome [3] | outcome [4] | Potency [5]

C=CCN1CCc2nc(N)sc2CC1
inactive: Potency [1] | Potency [2] | outcome [3] | outcome [4] | Potency [5] | Potency [6] | Potency [7]

C[N+]1(C)CCC(=C(c2ccccc2)c2ccccc2)CC1
inactive: Potency [1] | Potency [2] | outcome [3] | outcome [4] | Potency [5]

CCN(CC)CCOC(=O)C(Cc1cccc2ccccc12)CC1CCCO1 (configuration not stated)
inactive: Potency [1] | Potency [2] | outcome [3] | outcome [4] | Potency [5]

C[C@@]12C(=O)OC(=O)[C@]1(C)C1CCC2O1
active: Potency [1] 13.3 µM
inactive: Potency [2] | outcome [3] | Potency [5]

C[N+]1(CC2COC(c3ccccc3)(C3CCCCC3)O2)CCCCC1 (configuration not stated)
inactive: Potency [1] | Potency [2] | outcome [3] | outcome [4] | Potency [5]

CCCCCCCCCCCCCC[N+](C)(C)Cc1ccccc1
inactive: Potency [2] | outcome [3] | outcome [4] | Potency [5]

CC[C@H](c1ccc(O)cc1)[C@@H](CC)c1ccc(O)cc1
inactive: outcome [4] | Potency [5]

CCc1oc2ccccc2c1C(=O)c1cc(I)c(O)c(I)c1
active: Potency [2] 3.55 µM | Potency [8] 35.5 µM
inactive: outcome [4]
